PubChem BioAssay (EPA / NIEHS)
Where “and” joins values, the source holds several entries; their conditions need not be identical. Equal entries are not always repeated. The source holds several records for some structures; these can differ, active in one and inactive in another. Calls of active or inactive are those of the source. How the source made its calls: active means hit-call score of the fitted dose curve at least 0.9, where 1 is the maximum; inactive means score below 0.9.

What was measured:
[1] = biological target: Transcription factor E2F1 (Homo sapiens) (UniProt Q01094); assay: ATG_E2F_CIS: Attagene CIS-FACTORIAL HepG2 Assay for human E2F Transcription Factor 1 (AID 2282935); conditions: HepG2 Attagene cis-reporter, E2F reporter RNA transcripts; actives raise or lower the signal
In short: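 HepG2 cells transiently transfected with multiplexed cis-element reporter units, dosed for 24 h. Reporter mRNA measured by RT-PCR, 6-FAM primer-extension labeling, HpaI digestion and capillary electrophoresis; bidirectional fit versus DMSO baseline.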

[2] = ATG_E_Box_CIS: Attagene CIS-FACTORIAL HepG2 Assay for human Enhancer Box (E-box) (AID 2282936); conditions: HepG2 E-box cis-reporter transcription, actives raise or lower the signal
In short: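 HepG2 cells transiently transfected with multiplexed cis-element reporter units sensing endogenous transcription factor activity; 24 h compound exposure. Reporter mRNA measured by RT-PCR, 6-FAM primer extension, HpaI digestion and capillary electrophoresis; bidirectional fit versus DMSO.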

[3] = ATG_EGR_CIS: Attagene CIS-FACTORIAL HepG2 Assay for human Early Growth Response 1 (EGR1) (AID 2282938); conditions: HepG2 Attagene CIS-FACTORIAL EGR reporter mRNA; actives raise or lower the signal
In short: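 HepG2 cells transiently transfected with cis-promoter-driven multiplexed reporter transcription units; reporter mRNA measured 24 h after compound dosing by RT-PCR, 6-FAM primer extension, HpaI digestion and capillary electrophoresis. Bidirectional fit versus DMSO baseline.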

[4] = ATG_M_19_CIS: Attagene CIS-FACTORIAL HepG2 Assay for M19 Transcription Factor (Internal Marker) (AID 2282939); conditions: HepG2 Attagene CIS-FACTORIAL M19 internal marker reporter; actives raise or lower the signal
In short: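 Chemical-treated HepG2 (24 h) with MRTU constructs; reporter transcripts detected by fluorescent RT-PCR fragment analysis on capillary electrophoresis. Internal background marker, DMSO as baseline.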

[5] = ATG_FoxO_CIS: Attagene CIS-FACTORIAL HepG2 Assay for human Forkhead box O (FoxO) (AID 2282943); conditions: HepG2 Attagene cis-reporter, FoxO element, mRNA; actives raise or lower the signal
In short: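 HepG2 cells transiently transfected with cis-promoter-driven multiple reporter transcription units; 24 h after chemical dosing, reporter mRNA quantified by RT-PCR, fluorescent primer extension, HpaI digestion and capillary electrophoresis. Bidirectional fitting versus DMSO baseline.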

[6] = ATG_GATA_CIS: Attagene CIS-FACTORIAL HepG2 Assay for human GATA Binding Protein (AID 2282944); conditions: HepG2 GATA cis-element reporter, Attagene multiplex mRNA; actives raise or lower the signal
In short: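 Transfected cis-reporter HepG2 cells were treated with chemicals for 24 hours. Total RNA was then converted to cDNA, amplified with reporter-specific primers and analysed by fluorescent capillary electrophoresis, using DMSO-treated wells as baseline.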

[7] = ATG_GLI_CIS: Attagene CIS-FACTORIAL HepG2 Assay for human Zinc Finger Protein GLI1 (AID 2282945); conditions: HepG2, Attagene cis-factorial reporter mRNA, GLI element; actives raise or lower the signal
In short: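 HepG2 cells transiently transfected with cis-promoter multiplexed reporter units report endogenous transcription factor activity. After 24 h chemical exposure, reporter mRNA was quantified by RT-PCR, 6-FAM labelling, HpaI digestion and capillary electrophoresis, with bidirectional fitting against DMSO.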

[8] = ATG_GRE_CIS: Attagene CIS-FACTORIAL HepG2 Assay for human Glucocorticoid Response Elements (GRE) (AID 2282947); conditions: HepG2 GRE cis-reporter, Attagene multiplex mRNA; actives raise or lower the signal
In short: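 HepG2 cells transiently transfected with multiple cis-promoter reporter units measure endogenous TF activity; 24 h compound exposure. Reporter mRNA quantified by RT-PCR, FAM labelling, HpaI digestion and capillary electrophoresis; bidirectional fit vs DMSO baseline.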

[9] = ATG_ISRE_CIS: Attagene CIS-FACTORIAL HepG2 Assay for human Interferon Regulatory Factor 1 (IRF1) binding to an Interferon-Stimulated Response Element (ISRE) (AID 2282948); conditions: HepG2 ISRE cis-reporter (Attagene), mRNA transcription readout; actives raise or lower the signal
In short: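 Cell-based cis-reporter assay; HepG2; 24 h exposure; reporter mRNA by RT-PCR plus capillary electrophoresis fluorescence; activity in either direction scored relative to DMSO.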

[10] = ATG_M_32_CIS: Attagene CIS-FACTORIAL HepG2 Assay for M32 Transcription Factor (Internal Marker) (AID 2282949); conditions: HepG2 Attagene cis-factorial M32 reporter, mRNA; actives raise or lower the signal;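 further: background control marker of the multiplexed CIS panel rather than a real target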
In short: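 Following 24 h chemical exposure of HepG2 cells transiently expressing cis-promoter reporter constructs, reporter transcript levels were determined by RT-PCR with fluorescent labelling and capillary electrophoresis, then fitted bidirectionally against DMSO.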

[11] = ATG_M_06_CIS: Attagene CIS-FACTORIAL HepG2 Assay for M06 Transcription Factor (Internal Marker) (AID 2282950); conditions: HepG2 Attagene CIS-FACTORIAL M06 internal marker reporter; actives raise or lower the signal
In short: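 Cells (HepG2, transiently carrying cis-driven reporter units) receive chemical for 24 h before RNA isolation. Reporter cDNA is PCR-amplified, FAM-labelled by primer extension, HpaI-digested and sized on a capillary analyser.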

[12] = biological target: Hypoxia-inducible factor 1-alpha (Homo sapiens) (UniProt Q16665); assay: ATG_HIF1a_CIS: Attagene CIS-FACTORIAL HepG2 Assay for human Hypoxia Inducible Factor 1 (HIF1A) (AID 2282951); conditions: HepG2 Attagene cis-factorial HIF1a reporter transcription; actives raise or lower the signal
In short: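 HepG2 cells transiently transfected with multiplexed cis-promoter reporter units; reporter mRNA read 24 h after dosing by RT-PCR, 6-FAM primer-extension labelling, HpaI digestion and capillary electrophoresis. Bidirectional fit versus DMSO baseline.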

[13] = biological target: Hepatocyte nuclear factor 6 (Homo sapiens) (UniProt Q9UBC0); assay: ATG_HNF6_CIS: Attagene CIS-FACTORIAL HepG2 Assay for human Hepatocyte Nuclear Factor 6 (HNF6) (AID 2282952); conditions: HepG2 Attagene cis-factorial HNF6 reporter transcription; actives raise or lower the signal
In short: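 Cells are HepG2 carrying transiently transfected cis-promoter reporter units. Treatment lasts 24 h, after which reporter transcripts are reverse-transcribed, amplified, FAM-labelled and sized by capillary electrophoresis. DMSO serves as baseline.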

[14] = ATG_MRE_CIS: Attagene CIS-FACTORIAL HepG2 Assay for human Metal Responsive Element (MRE) (AID 2282954); conditions: HepG2 MRE cis-reporter transcription, Attagene multiplex; actives raise or lower the signal
In short: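 HepG2 cells transiently transfected with multiple cis-element reporter units measure endogenous MTF1-driven transcription. After 24 h compound exposure, reporter mRNA is quantified by RT-PCR with 6-FAM labelling, HpaI digestion and capillary electrophoresis; bidirectional fits versus DMSO.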

[15] = ATG_Ets_CIS: Attagene CIS-FACTORIAL HepG2 Assay for human Erythroblast Transformation Specific (ETS) (AID 2282941); conditions: HepG2 ETS cis-reporter transcription, actives raise or lower the signal
In short: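 Human HepG2 hepatoma cells were transiently transfected with promoter-driven reporter constructs and treated for 24 hours. Reporter transcripts were quantified by RT-PCR with fluorescent primer extension; bidirectional curve fitting used DMSO as reference.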

[16] = biological target: Hepatocyte nuclear factor 3-beta (Homo sapiens) (UniProt Q9Y261); assay: ATG_FoxA2_CIS: Attagene CIS-FACTORIAL HepG2 Assay for human Forkhead box A2 (FOXA2) (AID 2282942); conditions: HepG2 cis-reporter transcription factor activity, 24 h; actives raise or lower the signal
In short: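 HepG2 cells transiently transfected with multiple cis-regulated reporter transcription units, dosed for 24 h. Reporter mRNA measured by RT-PCR, 6-FAM labelling, HpaI digestion and capillary electrophoresis; bidirectional fitting against DMSO baseline.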

[17] = biological target: Bile acid receptor (Homo sapiens) (UniProt Q96RI1); assay: ATG_IR1_CIS: Attagene CIS-FACTORIAL HepG2 Assay for human Nuclear Receptor Subfamily 1 Group H Member 4 (NR1H4), IR1 submotif (AID 2282946); conditions: IR1 reporter transcription, actives raise or lower the signal
In short: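 Transient MRTU transfection, HepG2; 24 h dosing; RNA → RT-PCR → 6-FAM primer extension → HpaI digest → capillary electrophoresis fluorescence. Gain/loss of signal fitted relative to DMSO.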

[18] = biological target: Heat shock factor protein 1 (Homo sapiens) (UniProt Q00613); assay: ATG_HSE_CIS: Attagene CIS-FACTORIAL HepG2 Assay for human Heat Shock Transcription Factor 1 (HSE) (AID 2282953); conditions: HepG2 HSE cis-reporter, Attagene RNA transcription; actives raise or lower the signal
In short: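 Liver-derived HepG2 cells carry transiently introduced multiple reporter units governed by cis promoters. Reporter RNA measured 24 h post-dose through reverse transcription, PCR amplification, fluorescent labelling and capillary electrophoresis, normalised to DMSO.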

[19] = ATG_ERE_CIS: Attagene CIS-FACTORIAL HepG2 Assay for Estrogen Response Element (ERE) (AID 2282940); conditions: HepG2 ERE cis-reporter, Attagene RNA transcript; actives raise or lower the signal
In short: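 Human liver cells (HepG2) bearing transiently transfected, promoter-regulated reporter units were exposed 24 h. Reporter mRNA induction was detected by capillary electrophoresis of labelled RT-PCR products and fitted bidirectionally to DMSO.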

[20] = ATG_M_61_CIS: Attagene CIS-FACTORIAL HepG2 Assay for M61 Transcription Factor (Internal Marker) (AID 2282937); conditions: HepG2 Attagene CIS-FACTORIAL M61 internal marker reporter; actives raise or lower the signal
In short: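 HepG2 cells transiently transfected with cis-element-driven multiple reporter transcription units, dosed for 24 h. Reporter mRNA measured by RT-PCR, 6-FAM primer-extension labelling, HpaI digestion and capillary electrophoresis; bidirectional fit versus DMSO baseline.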

Measured: AC50

Sequence of Hepatocyte nuclear factor 6 (Homo sapiens) (Q9UBC0 whole entry, looked up): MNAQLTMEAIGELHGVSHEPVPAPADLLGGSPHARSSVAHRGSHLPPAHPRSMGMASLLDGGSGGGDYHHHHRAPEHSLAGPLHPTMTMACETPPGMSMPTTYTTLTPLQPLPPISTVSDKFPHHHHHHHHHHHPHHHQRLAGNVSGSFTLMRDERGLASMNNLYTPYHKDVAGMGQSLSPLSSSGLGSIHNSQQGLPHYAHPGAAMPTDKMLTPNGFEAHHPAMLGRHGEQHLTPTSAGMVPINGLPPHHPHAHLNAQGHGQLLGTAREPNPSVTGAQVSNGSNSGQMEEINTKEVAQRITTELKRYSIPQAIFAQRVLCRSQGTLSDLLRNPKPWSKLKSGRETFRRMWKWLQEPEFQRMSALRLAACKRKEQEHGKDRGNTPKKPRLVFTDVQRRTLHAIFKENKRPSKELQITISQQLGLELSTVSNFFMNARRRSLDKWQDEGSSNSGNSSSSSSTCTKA
Sequence of Transcription factor E2F1 (Homo sapiens) (Q01094 whole entry, looked up): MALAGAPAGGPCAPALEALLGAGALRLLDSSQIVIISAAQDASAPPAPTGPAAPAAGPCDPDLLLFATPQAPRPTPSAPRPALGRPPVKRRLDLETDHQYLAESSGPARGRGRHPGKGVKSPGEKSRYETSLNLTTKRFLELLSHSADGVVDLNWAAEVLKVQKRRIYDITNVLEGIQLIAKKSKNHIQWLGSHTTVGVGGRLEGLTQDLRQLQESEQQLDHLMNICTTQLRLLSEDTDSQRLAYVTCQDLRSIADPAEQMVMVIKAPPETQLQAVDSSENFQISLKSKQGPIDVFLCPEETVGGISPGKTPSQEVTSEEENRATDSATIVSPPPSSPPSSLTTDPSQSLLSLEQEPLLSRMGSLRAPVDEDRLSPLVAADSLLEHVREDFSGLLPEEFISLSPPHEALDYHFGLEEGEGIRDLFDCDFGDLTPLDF
Sequence of Hypoxia-inducible factor 1-alpha (Homo sapiens) (Q16665 whole entry, looked up): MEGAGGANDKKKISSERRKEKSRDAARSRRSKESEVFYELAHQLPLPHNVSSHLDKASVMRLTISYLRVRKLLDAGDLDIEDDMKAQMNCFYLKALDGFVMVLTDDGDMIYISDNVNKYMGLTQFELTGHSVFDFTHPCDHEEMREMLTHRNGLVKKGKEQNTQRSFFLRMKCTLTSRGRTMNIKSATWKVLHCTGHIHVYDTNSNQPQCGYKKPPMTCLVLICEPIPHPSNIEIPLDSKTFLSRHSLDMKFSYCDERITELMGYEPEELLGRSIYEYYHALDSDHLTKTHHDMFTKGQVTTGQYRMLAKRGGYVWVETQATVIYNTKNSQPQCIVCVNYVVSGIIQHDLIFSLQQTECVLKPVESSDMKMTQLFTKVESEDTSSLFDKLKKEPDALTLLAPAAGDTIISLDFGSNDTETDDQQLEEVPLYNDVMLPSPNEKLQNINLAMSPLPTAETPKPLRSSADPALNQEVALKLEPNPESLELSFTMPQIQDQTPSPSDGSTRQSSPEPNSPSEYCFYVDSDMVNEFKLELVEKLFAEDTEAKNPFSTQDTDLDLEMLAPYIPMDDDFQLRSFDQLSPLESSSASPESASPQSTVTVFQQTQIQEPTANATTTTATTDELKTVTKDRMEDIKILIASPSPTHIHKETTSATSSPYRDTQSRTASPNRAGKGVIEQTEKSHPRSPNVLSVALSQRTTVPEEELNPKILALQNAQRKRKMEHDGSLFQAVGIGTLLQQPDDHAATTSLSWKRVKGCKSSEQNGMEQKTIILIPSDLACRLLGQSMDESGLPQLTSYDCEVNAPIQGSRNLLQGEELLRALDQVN
Sequence of Heat shock factor protein 1 (Homo sapiens) (Q00613 whole entry, looked up): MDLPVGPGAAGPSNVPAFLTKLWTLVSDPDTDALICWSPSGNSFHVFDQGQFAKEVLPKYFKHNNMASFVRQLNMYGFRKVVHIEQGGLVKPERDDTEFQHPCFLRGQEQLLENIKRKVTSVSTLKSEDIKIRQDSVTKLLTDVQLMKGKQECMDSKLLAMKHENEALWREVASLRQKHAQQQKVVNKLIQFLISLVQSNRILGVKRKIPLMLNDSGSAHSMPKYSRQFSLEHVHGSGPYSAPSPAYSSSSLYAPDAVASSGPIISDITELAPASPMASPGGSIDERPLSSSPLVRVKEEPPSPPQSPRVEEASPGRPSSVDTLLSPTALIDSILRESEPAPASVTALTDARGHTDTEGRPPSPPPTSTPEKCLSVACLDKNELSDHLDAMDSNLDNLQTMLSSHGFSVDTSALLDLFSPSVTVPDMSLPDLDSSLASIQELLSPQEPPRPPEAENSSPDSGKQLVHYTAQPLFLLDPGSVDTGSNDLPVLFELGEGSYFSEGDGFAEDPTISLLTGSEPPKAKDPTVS
Sequence of Hepatocyte nuclear factor 3-beta (Homo sapiens) (Q9Y261 whole entry, looked up): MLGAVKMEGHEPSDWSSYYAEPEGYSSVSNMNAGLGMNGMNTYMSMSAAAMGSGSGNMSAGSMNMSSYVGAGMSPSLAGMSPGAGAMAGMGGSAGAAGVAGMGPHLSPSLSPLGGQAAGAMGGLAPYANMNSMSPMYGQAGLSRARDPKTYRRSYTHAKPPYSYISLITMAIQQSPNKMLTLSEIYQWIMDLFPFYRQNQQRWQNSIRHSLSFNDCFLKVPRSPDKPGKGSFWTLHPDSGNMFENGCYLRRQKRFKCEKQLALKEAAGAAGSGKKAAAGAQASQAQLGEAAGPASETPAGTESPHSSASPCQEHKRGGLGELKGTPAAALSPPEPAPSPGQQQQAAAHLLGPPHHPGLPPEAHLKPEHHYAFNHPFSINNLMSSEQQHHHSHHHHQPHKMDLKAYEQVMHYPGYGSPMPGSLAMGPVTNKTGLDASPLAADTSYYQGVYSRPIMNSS
Sequence of Bile acid receptor (Homo sapiens) (Q96RI1 whole entry, looked up): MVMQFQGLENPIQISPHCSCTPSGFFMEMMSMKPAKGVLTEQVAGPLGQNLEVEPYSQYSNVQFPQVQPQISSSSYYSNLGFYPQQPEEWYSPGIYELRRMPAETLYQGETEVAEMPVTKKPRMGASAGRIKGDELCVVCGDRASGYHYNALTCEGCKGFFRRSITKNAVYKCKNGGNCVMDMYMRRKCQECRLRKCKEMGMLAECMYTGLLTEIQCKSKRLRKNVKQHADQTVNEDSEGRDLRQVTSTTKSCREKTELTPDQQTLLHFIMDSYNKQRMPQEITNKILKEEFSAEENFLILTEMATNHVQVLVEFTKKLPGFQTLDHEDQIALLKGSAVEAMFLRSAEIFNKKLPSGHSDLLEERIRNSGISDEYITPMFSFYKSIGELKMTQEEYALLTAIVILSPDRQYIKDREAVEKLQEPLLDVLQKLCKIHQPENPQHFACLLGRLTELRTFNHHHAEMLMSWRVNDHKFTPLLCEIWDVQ

Nc1ccc(O)c(N)c1
inactive: [1] | [2] | [3] | [4] | [5] | [6] | [7] | [8] | [9] | [10] | [11] | [12] | [13] | [14]

CC(O)COCC(C)O (stereo unspecified)
inactive: [1] | [2] | [3] | [4] | [15] | [16] | [5] | [6] | [7] | [17] | [8] | [9] | [10] | [11] | [12] | [18] | [14]

CCC(C)(C)C1CCC(=O)CC1
active: [19] 16.7 µM
inactive: [1] | [2] | [3] | [4] | [15] | [16] | [5] | [6] | [7] | [9] | [10] | [12] | [18] | [14]

Cc1cc(O)c2c(c1)C(=O)c1cc(O)cc(O)c1C2=O
active: [19] 0.602 µM | [15] 19.3 µM | [5] 26.2 µM | [8] 18.5 µM | [9] 36.2 µM | [14] 18.9 µM
inactive: [1] | [2] | [3] | [4] | [16] | [6] | [7] | [10] | [11] | [12]

O=C(c1ccc(OCCN2CCCCC2)cc1)c1c(-c2ccc(O)cc2)sc2cc(O)ccc12
inactive: [1] | [20] | [3] | [4] | [15] | [5] | [6] | [7] | [8] | [9] | [10] | [18] | [14]
active: [3] 11.1 µM and 12.6 µM and 7.51 µM | [4] 11.3 µM and 11.1 µM | [15] 13.6 µM and 17 µM | [7] 11.1 µM and 15.2 µM | [8] 20.2 µM | [9] 11.1 µM and 17 µM and 14.8 µM | [18] 17.2 µM and 17.7 µM and 19.8 µM | [14] 15.8 µM [middle of 4 runs]

OCCCO
inactive: [1] | [2] | [3] | [4] | [15] | [5] | [6] | [7] | [8] | [9] | [10] | [11] | [12] | [13] | [18]

CCCCOCC(C)OCC(C)O (stereo unspecified)
inactive: [1] | [2] | [3] | [4] | [19] | [15] | [5] | [7] | [9] | [10] | [11] | [12] | [13] | [18]

CCCCOCCOCCOCCO
inactive: [1] | [2] | [3] | [4] | [19] | [15] | [16] | [5] | [7] | [9] | [10] | [11] | [12] | [13] | [18] | [14]

CC(O)CN (stereo unspecified)
inactive: [1] | [2] | [3] | [4] | [19] | [15] | [16] | [5] | [7] | [8] | [9] | [10] | [11] | [13] | [14]

CC(C)C(=O)c1ccccc1
inactive: [1] | [2] | [3] | [4] | [15] | [16] | [5] | [6] | [7] | [9] | [11] | [12] | [13] | [18] | [14]
active: [19] 0.5 µM

C=CC(C)(CCC=C(C)C)OC(=O)CC (stereo unspecified)
inactive: [1] | [2] | [3] | [4] | [19] | [15] | [5] | [6] | [7] | [17] | [8] | [9] | [10] | [11] | [12] | [13] | [18] | [14]

CC(C)CCCC(C)(C)O
inactive: [1] | [2] | [3] | [4] | [19] | [16] | [5] | [7] | [9] | [10] | [11] | [12] | [13] | [14]
